The entries come from a sample that favours hits as a whole.
TSG101-PTAP inh = inhibitors of HIV-1 PTAP binding to human TSG101, validation; Fluorescence polarization, FITC-PTAP peptide/Tsg101, 20 min; 44,000 tested, under 10 active; Potency, µM (highest dose often 115 µM), actives largely listed as inhibitors; Q99816
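FITC-labeled PTAP peptide (50 nM final) binding to Tsg101 binding domain (10 uM final) read by fluorescence polarization after 20 min at r.t. in HEPES pH 7.5 buffer. Actives by CRC class, <25 µM.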
B2AR arrestin ag = beta-arrestin recruitment by human beta2-adrenergic receptor ligands. P07550. HTLA Tango cells, beta-arrestin recruitment, luciferase luminescence, 18 h. Potency, µM (titrated, usually from 46.1 µM), usual class: activators. 44,000 tested, under 10 active
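Ligand-induced beta-arrestin recruitment to recombinant beta2-AR is measured via a tTA-driven luciferase reporter in Tango cells after 18 hr compound exposure at 37 degrees C. Concentrations span up to 46 microM.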
NTMT1 inhibitor = blocks human N-terminal methyltransferase 1 activity | NTMT1 MTase-Glo SAH luminescence, purified enzyme | Potency, µM (doses to about 114 µM), most hits filed as inhibitors | 2.5% of 59,000 active; note: nearly all actives have a fitted effect of over 65% in size
Target sequence (Q9BV86 whole entry, looked up): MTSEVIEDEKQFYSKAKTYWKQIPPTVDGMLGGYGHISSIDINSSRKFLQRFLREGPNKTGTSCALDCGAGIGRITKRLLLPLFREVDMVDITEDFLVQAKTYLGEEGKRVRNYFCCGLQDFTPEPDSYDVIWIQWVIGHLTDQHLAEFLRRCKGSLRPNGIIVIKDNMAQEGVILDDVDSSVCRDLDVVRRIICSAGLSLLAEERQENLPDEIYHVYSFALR
GALK inhibitor = inhibits human galactokinase. Potency, µM (titrated, usually from 57.5 µM), hits mostly inhibitors. recombinant GALK, Kinase-Glo ATP luminescence, 1 h. P51570. 44,000 tested, under 10 active
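Reactions with and without enzyme served as controls. GALK at 5 nM phosphorylates 100 uM galactose using 35 uM ATP (HEPES pH 8.0, Mg2+) for 1 h at RT, with luminescence read 10 min after adding Kinase-Glo Plus.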
FH mod = Identification of activators of human fumarate hydratase by quantitative high-throughput screening | FH coupled MDH/diaphorase resazurin fluorescence, 15 min | Potency, µM (highest dose often 79.9 µM), actives largely listed as inhibitors | 0.22% of 54,000 active | AID 1347055, 2019; note: the screen sought activators but most active calls are inhibition curves; nearly all actives have a fitted effect of over 45% in size
Target sequence (P07954 whole entry, looked up): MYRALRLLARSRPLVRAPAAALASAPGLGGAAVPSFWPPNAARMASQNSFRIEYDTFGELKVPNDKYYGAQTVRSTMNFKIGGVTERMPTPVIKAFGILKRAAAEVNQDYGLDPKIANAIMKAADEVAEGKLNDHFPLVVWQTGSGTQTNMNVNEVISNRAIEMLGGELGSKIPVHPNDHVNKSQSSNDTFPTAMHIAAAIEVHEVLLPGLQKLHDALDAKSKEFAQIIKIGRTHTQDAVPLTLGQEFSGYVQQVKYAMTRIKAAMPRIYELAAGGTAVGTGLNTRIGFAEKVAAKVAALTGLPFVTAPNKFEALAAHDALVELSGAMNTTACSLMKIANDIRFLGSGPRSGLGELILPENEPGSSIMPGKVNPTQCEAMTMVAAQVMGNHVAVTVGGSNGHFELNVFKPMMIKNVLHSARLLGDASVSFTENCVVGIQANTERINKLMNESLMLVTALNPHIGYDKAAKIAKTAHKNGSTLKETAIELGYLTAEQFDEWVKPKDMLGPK
GALC G270D act = galactocerebrosidase G270D activity enhancement, cell-based; P54803; 145M-Twi-hGALC-G270D cells (Twitcher mouse brain line with human GALC G270D), HMU-beta-Gal fluorescence, 48 h; Potency, µM (highest dose often 57.5 µM), usual class: activators; 0.1% of 45,000 active; AID 1159614; note: nearly all actives have a fitted effect of over 65% in size
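Brain-derived Twitcher mouse 145M-Twi cells stably expressing human GALC-G270D or wild-type GALC, treated live, then residual GALC activity read by fluorescence of HMU-b-Gal substrate (0.1 mM final) in citrate-phosphate buffer pH 5.2 with sodium taurocholate. Signal increase indicates enhancement.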
Numbers stand for hits; n = inactive; u = inconclusive; x = no result given; ! = not confirmed by another sample; [ ] = remark or other dose. Calls come from the whole dose curve; as a rule, active = well fitted curve in the direction sought with a large enough effect; inconclusive = small, poorly fitted or top-dose-only effect, or another doubt; inactive = no such curve, though single readings can be large; an effect the other way counts as inactive or inconclusive.

SMILES | TSG101-PTAP inh | B2AR arrestin ag | NTMT1 inhibitor | GALK inhibitor | FH mod | GALC G270D act
Cc1cc(N2CCC(C)CC2)nc2ccc(NC(=O)CCC(=O)N3CCN(c4cccc(C(F)(F)F)c4)CC3)cc12 | n | n | n | n | n | n
COc1ccc(/C=C/c2nc(C#N)c(N3CCCCC3)o2)cc1OC | n | n | u | n | n | 28.2µM
CC(C)c1cc(-c2n[nH]c(=O)n2-c2ccc3c(ccn3C)c2)c(O)cc1O | x | x | 28µM! | x | n | x
C=C1CCC2C(C)(C)CC(=O)CC2(C)C1CCC(C)CCOC(C)=O (stereo unspecified) | x | x | n | x | n | x
COc1cccc(/C=C/c2nc(C#N)c(NCCc3ccccc3)o2)c1 | n | n | u | n | n | n
COc1cc2ncnc(Nc3ccc(F)c(Cl)c3)c2cc1NC(=O)C=CCN1CCCCC1 | x | x | n | x | n | x
c1nc(NCc2ccc3c(c2)OCO3)c2cc(-c3ccoc3)ccc2n1 | x | x | n | x | x | x
Nc1ccc2c(c1)C(=O)NS2(=O)=O | x | x | n | x | x | x
NC(=O)c1nc(Nc2ccccc2)sc1NC(=O)c1c(F)cccc1F | n | n | n | n | n | n
COC(=O)[C@@H](NC(=O)[C@H](CC(C)C)NC(=O)N(Cc1ccccc1)C[C@@H](O)[C@H](Cc1ccccc1)NC(=O)OC(C)(C)C)C(C)C | x | x | n[12.6 µM] | x | n[13.5 µM] | x
O=C(O)c1ccccc1C(=O)Nc1ccc(-c2ccccc2)cc1 | x | x | 8.6µM! | x | n | x
O=C(c1cc(O)c(O)c(O)c1)c1ccc(O)c(O)c1O | x | x | 31.6µM | x | u | n
C=CCn1c(=O)c2cnc(Nc3ccc(N4CCN(C)CC4)cc3)nc2n1-c1cccc(C(C)(C)O)n1 | x | x | 39.8µM! | x | u | x
O=C(c1ccccc1)c1ccccc1NC(=O)c1ccccc1C(=O)O | n | n | n | n | n | n
O=C(NCc1ccc(OC(F)(F)F)cc1)C1c2c(F)cccc2C(=O)N1CCc1ccccn1 (stereo unspecified) | x | x | n | x | n | x
CC(C)N(Cc1ccccc1)C(=O)c1cc2ccc3cccnc3c2[nH]1 | n | n | n | n | u | n
Cc1nc(NC(=O)N2CCC[C@@H]2C(N)=O)sc1-c1ccnc(C(C)(C)C(F)(F)F)c1 | x | x | 30µM | x | n | x
C=CCN(/C=C1\C(=O)O[C@@H](COC)[C@]2(C)C1=C(O)C(=O)C1=C2[C@@H](OC(C)=O)C[C@]2(C)C(=O)CC[C@H]12)CC=C | x | x | n | x | x | x
CN(Cc1ccc(/C=C/C(=O)NO)cc1)CC12CC3CC(CC(C3)C1)C2 | x | x | n | x | x | x
COc1ccc(CNC(=O)C2CCCN(c3nnc(C)c4c(C)n(-c5ccc(C)cc5)nc34)C2)cc1 (stereo unspecified) | n | n | 79µM | n | n | n
CNC[C@H](O)c1ccc(O)c(O)c1 | x | x | 55µM! | x | n | n
CCCCN(C)C(=O)Cn1nc(-c2ccncc2)ccc1=O | x | x | n | x | x | x
CN1CCN(c2ccc(Nc3cc(-c4cccc(-n5ccc6cc(C7CC7)cc(F)c6c5=O)c4CO)cn(C)c3=O)nc2)CC1 | x | x | u | x | n | x
O=C(NCCCN1CCCCC1)c1cc(Sc2ccc(Cl)cc2)nc2ccccc12 | n | n | 89µM | n | n | n
C=Cc1c(C)c2cc3[nH]c(cc4nc(cc5nc(cc1[nH]2)C(C)=C5CCC(=O)O)C(CCC(=O)O)=C4C)c(C)c3C=C | x | x | 25µM | x | u | n
SMILES | TSG101-PTAP inh | B2AR arrestin ag | NTMT1 inhibitor | GALK inhibitor | FH mod | GALC G270D act
CCOc1cc2ncc(C#N)c(Nc3ccc(F)c(Cl)c3)c2cc1NC(=O)C=CCN(C)C | x | x | 3.8µM | x | n | x
O=C1SC(Nc2ccc(Cl)cc2)C(=O)N1Cc1ccccc1 (stereo unspecified) | n | n | n | n | n | n
C/C(=C/CO)CCC1C(C)CCC2C(C)(C)CCCC12C (stereo unspecified) | x | x | n | x | n | x
COc1cc(OC)cc(C(=O)Nc2ccc3nc4n(c(=O)c3c2)CCCCC4)c1 | n | n | 45µM | n | n | n
CCOc1cc2ncc(C#N)c(Nc3ccc(OCc4ccccn4)c(Cl)c3)c2cc1NC(=O)/C=C/CN(C)C | x | x | u | x | n | x
O=C1OC2(c3ccccc31)c1cc(Br)c(O)c(Br)c1Oc1c2cc(Br)c(O)c1Br | x | x | 50µM | x | u | n
C=C(CCC1=C(C)[C@H]2[C@H](CC3[C@@H]4CC=C5C[C@@H](O)C[C@@H](O)[C@]5(C)C4[C@H](O)C[C@@]32C)O1)CO[C@@H]1O[C@H](CO)[C@@H](O)[C@H](O)[C@H]1O (stereo partly specified) | x | x | n[12.6 µM] | x | n | x
O=c1c(-n2ccnn2)c[nH]n1-c1cc(N2CCOCC2)ncn1 | x | x | 3.03µM! | x | x | x
O=C(Nc1cccc(C(=O)Nc2ccc(S(=O)(=O)O)c3cc(S(=O)(=O)O)cc(S(=O)(=O)O)c23)c1)Nc1cccc(C(=O)Nc2ccc(S(=O)(=O)O)c3cc(S(=O)(=O)O)cc(S(=O)(=O)O)c23)c1 | x | x | x | x | 28µM | x
CCCCN(C)C(=O)Cn1nc(-c2ccc(OC)cc2)ccc1=O | x | x | n | x | x | x
Cc1ccc(NC(=O)Nc2cn(C)c(=O)c3ccccc23)c(Cl)c1 | n | n | n | n | 28.2µM[activator] | n
CC(=O)O[C@H]1[C@@]2(O)C[C@H](C)[C@H](OC(=O)c3ccccc3)[C@@H]2[C@@H](OC(=O)CO)[C@]2(OC(C)=O)C[C@H]3C(=O)C(C)(C)C[C@@H]3[C@@]1(C)[C@H]2OC(C)=O | x | x | n[12.6 µM] | x | n | x
COc1ccc(CCNC(=O)c2cc3c(-c4ccc(OC)c(OC)c4)nn(C)c3s2)cc1OC | n | n | n | n | 32µM | n
CCc1ccc(Nc2nc(N)nc(CSc3nc4ccccc4s3)n2)cc1 | n | n | 89.1µM | n | u | n
Cc1nnc2c(N3CCN(c4ccc(F)cc4)CC3)nc3ccc(C(=O)c4ccccc4)cc3n12 | n | n | n | n | n | n
CN(C)C/C=C/C(=O)Nc1cc2c(Nc3ccc(F)c(Cl)c3)ncnc2cc1O[C@H]1CCOC1 | x | x | 3.2µM | x | x | x
COc1cccc(/C=C/c2nc(C#N)c(N3CCC(C(N)=O)CC3)o2)c1 | n | n | n | n | n | 25.1µM
COc1cccc(/C=C/c2nc(C#N)c(N(C)Cc3ccccc3)o2)c1 | n | n | n | n | n | 25.1µM
c1cncc(CNc2ncnc3ccc(-c4cccnc4)cc23)c1 | x | x | n | x | x | x
CC(C)C(=O)N1c2nc(-c3ccco3)nn2C2(CCCCC2)[C@@H]2CCCC[C@@H]21 | n | n | 89.1µM | n | n | n
O=C(Nc1ccc(S(=O)(=O)Nc2nccs2)cc1)C1CCC2(CC1)CC2 | x | x | n | x | x | x
COc1cc(C(=O)NC2CCN(C)CC2)ccc1Nc1ncc2c(n1)N(C1CCCC1)CC(F)(F)C(=O)N2C | x | x | 28µM | x | n | x
N#Cc1cnc2c(Cl)cc(NCc3cn(CCN4CCCCCC4)nn3)cc2c1Nc1ccc(F)c(Cl)c1 | x | x | 10µM | x | n | x

From PubChem BioAssay
